Screening results from PubChem BioAssay.
Pf growth 48h = Primary qHTS for delayed death inhibitors of the malarial parasite plastid, 48 hour incubation; P. falciparum luciferase growth in erythrocytes, 48 h; Potency, µM (highest dose often 28.7 µM), actives largely listed as inhibitors; 5.9% of 310,000 active; AID 504832, 2011
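Cell-based growth assay: transgenic P. falciparum expressing firefly luciferase, cultured in red cells within RPMI 1640 containing 0.5% w/v Albumax, 24 mM bicarbonate and gentamycin. A drop in luciferase activity indicates inhibition.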
HCV inh = qHTS Assay for Inhibitors of Hepatitis C Virus (HCV); Huh7.5.1 HCVcc-Cre infection, luciferase reporter, 44 h; Potency, µM (series often up to 41.8 µM), hits mostly inhibitors; 3.4% of 340,000 active
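Infectious HCVcc-Cre (~0.5 moi) was added to cells just after compound, with cells seeded 4 h earlier at 1,000 per well. Luciferase activity after 44 h culture reported infection; substrate was incubated 15 min at room temperature before reading.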
HCMV antiviral = qHTS Assay for inhibitors of the human cytomegalovirus (HCMV); HFF cells, HCMV-luciferase reporter, 72 h; active compounds read low; AID 1259415, 2018; 4.5% of 410,000 active; activity change, negative = inhibition, % at 57.5 µM; in the data active = activity change below about -60%; inconclusive = no clear call, values can overlap the other calls; inactive = above about -39%
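Inhibition of viral replication was scored as loss of reporter luminescence in HFFs infected with HCMV-luciferase (MOI 1 PFU/cell) for 72 h; compounds tested at 2 doses, normalized to buffer and Salinomycin controls.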
Pf growth 96h = Primary qHTS for delayed death inhibitors of the malarial parasite plastid, 96 hour incubation. P. falciparum luciferase reporter growth, 96 h. Potency, µM (doses to about 28.7 µM), most hits filed as inhibitors. 6.9% of 320,000 active. AID 504834, 2011
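P. falciparum expressing integrated firefly luciferase, in erythrocytes at 2% hematocrit, 0.05% parasitemia, incubated with compounds 96 h at 37 C, 5% CO2. Growth inhibition read as loss of luminescence; two-generation exposure targets delayed-death apicoplast inhibitors.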
Hits are given with their value; n = inactive; u = inconclusive; x = no result shown. In the library only some 13% were active in any assay of this set; here they are far more common. Unless noted, calls follow the shape of the dose curve; as a rule, active = well fitted inhibition curve with a large enough effect; inconclusive = small, poorly fitted or top-dose-only effect, or another doubt; inactive = no such curve, though single readings can be large or run the other way.

SMILES	Pf growth 48h	HCV inh	HCMV antiviral	Pf growth 96h
CSc1nnc(-c2ccccc2)c(-c2ccccc2)n1	12µM	n	u	u
O=C(c1ccc(Cl)c(S(=O)(=O)N2CCCC2)c1)N1CCCCC1	n	n	n	n
CCN(CC)CCN1C(=O)c2ccccc2NC1c1ccc(F)cc1 (stereo unspecified)	u	n	n	u
CCc1ccc(NC(=O)C(C)OC(=O)c2ccc(NS(=O)(=O)c3ccc(C)c([N+](=O)[O-])c3)cc2)cc1 (stereo unspecified)	n	11.2µM	n	n
O=C1CC(/C=C/c2ccc(Cl)cc2)=Nc2ccccc2N1	u	u	-91	u
CC(C)(Oc1ccc(Cl)cc1)C(=O)Nc1ccc2oc(=O)ccc2c1	u	x	-66	u
CCCn1c(SC(C)C(=O)NCC2CCCO2)nc2cc(Cl)ccc2c1=O (stereo unspecified)	u	u	n	n
COc1ccc(-n2c(SCC(=O)O)nnc2-c2ccc(NC(=O)c3ccccc3)cc2)cc1	5.2µM	n	n	n
CCOC(=O)C1=C(CN2CCN(C(=O)c3ccco3)CC2)NC(=O)NC1c1ccc(OC(C)C)cc1 (stereo unspecified)	12µM	n	n	u
CCn1c(SCc2ccc(C(=O)OC)o2)nc2sc3c(c2c1=O)CCCC3	n	n	n	1.04µM
CCn1c(SCc2ccc(F)cc2)nnc1C1CCN(S(=O)(=O)c2ccc(OC)cc2)CC1	11.7µM	u	n	8.28µM
O=C(Nc1nc(-c2ccccn2)cs1)c1ccccc1-n1cnnn1	u	u	-92	1.7µM
Cc1ccccc1NC(=O)CSc1ccc(-c2ccccn2)nn1	n	x	n	u
COc1ccc(NC(=O)CN(c2ccccc2OC)S(=O)(=O)c2cccs2)cc1Cl	x	u	n	x
CN1CC(=O)N(CC(=O)Nc2ccc(Cl)c(C(F)(F)F)c2)c2ccccc2C1=O	x	x	n	x
COc1ccc(C(CNC(=O)c2oc3ccc(C)cc3c2C)N2CCOCC2)cc1 (stereo unspecified)	x	x	n	x
COc1ccc(Cn2c(O)c(C=Nc3ccc(O)cc3)c3ccccc3c2=O)cc1	n	u	u	12µM
CCc1ccc(NCc2ccc(OC)c(Cn3ccnc3)c2)cc1	x	u	-63.7	n
CN(Cc1ccc(Cl)cc1)C(=O)c1cc(S(=O)(=O)N2CCOCC2)ccc1N1CCCC1	u	n	n	u
CCOc1ccc(CCNC(=O)CCCn2c(=O)c3cccn3c3cccnc32)cc1	x	x	n	x
COc1ccc(C(=O)C[n+]2ccc3c(c2)nc(-c2ccc(OC)cc2OC)n3C)cc1	11.7µM	n	-99.3	4.15µM
COc1ccc(C=C2c3ccccc3C(=O)c3ccccc32)c(OC)c1	u	x	-88	u
CCn1cc2nc(SCC(=O)Nc3ccc(OC)cc3OC)n(Cc3ccc(Cl)cc3)c(=O)c2n1	x	x	n	x
COc1ccc(CCN2C(=O)N(c3ccc(F)cc3)C(=O)C2CC(=O)Nc2ccc(OC)cc2)cc1 (stereo unspecified)	x	x	n	x
COc1cc(C(=O)O/N=C(\N)c2ccncc2)cc(OC)c1OC	9.3µM	n	n	u
SMILES	Pf growth 48h	HCV inh	HCMV antiviral	Pf growth 96h
COCC(C)n1c(SCC(=O)NC2CCCCC2)nc2ccccc2c1=O (stereo unspecified)	x	x	n	x
COc1ccc(C)cc1NC(=O)CCC(=O)Nc1ccc2nc(N3CCN(C)CC3)cc(C)c2c1	u	10µM	x	n
CC(C)(C)C(=O)NC1=NCCS1	n	n	n	1.47µM
COc1ccc(Nc2nc(-c3cccs3)nc3ccccc23)c(OC)c1	n	11µM	n	u
Cc1ccc(CNC(=O)CCCCCn2c(=O)c3sccc3n(CC(=O)N(C)c3ccccc3)c2=O)cc1	x	x	n	x
CCn1ccc2c(OCC(=O)NCc3ccc(C)cc3)cccc2c1=O	x	x	n	x
CC(C)c1ccc(Nc2ncc3c(n2)CCN(C(=O)Nc2ccc(F)c(Cl)c2)C3)cc1	x	x	-75	x
O=C(CCCN1C(=O)/C(=C/c2ccccc2Cl)SC1=S)NCCCN1CCOCC1	12µM	n	u	u
Cc1ccc2oc(C(=O)Nc3c(C(=O)Nc4cccc(Cl)c4)oc4ccccc34)cc(=O)c2c1	x	x	n	x
CCCCN(C)CCNC(=O)Cn1c(=O)sc2ccccc21	x	n	n	8.28µM
